High-throughput results as filed in PubChem BioAssay.
CHT allo act: allosterically activates the human high affinity choline transporter | Q9GZV3 | B-score at 10 µM | AID 488977 | hit rate 0.49% among 310,000 | CHT-expressing cells, membrane potential dye, choline EC20; hits give high values; LV-AA mutant CHT in HEK293 cells;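 active = initial fluorescence not abnormally high and integrated response B-score, plate-corrected, over 3 SD above library mean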
ANO1 activ: activates or potentiates the mouse TMEM16A chloride channel | hit rate 0.3% among 340,000 | HEK293 TMEM16A/YFP-H148Q/I152L, iodide quench fluorescence; hits give low values | Q8BHY3 | B-score at 10 µM | AID 623877;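 active = fluorescence-ratio B-score plate-corrected deviation score at least 3 library SD below zero, with starting fluorescence score within 5 deviations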;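 note: channel opened by trigger with iodide after compound preincubation; score built on the fluorescence ratio of max minus min over baseline; more negative score means more quench and so TMEM16A activation or potentiation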
ANO1 block: inhibitors of mouse TMEM16A calcium-activated chloride channel; normalized B-score (activity score, 25-100; higher = stronger inhibition) at 10 µM; AID 588511; hit rate 1.2% among 310,000; HEK293 TMEM16A/YFP iodide influx fluorescence, ionomycin;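 active = ratio plate-corrected score three or more library SD toward inhibition, starting fluorescence score within five deviations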;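 note: score derived from kinetic fluorescence span divided by baseline fluorescence per well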
PHOSPHO1 inh: PHOSPHO1 (human) inhibition. inhibition, % at 13.3 µM. recombinant PHOSPHO1, absorbance phosphatase assay. hit rate 1.1% among 290,000. Q8TCT1; in the data active = inhibition above about 60%
CHT block: inhibits the human high affinity choline transporter. B-score at 10 µM. Q9GZV3. CHT-expressing cells, membrane potential dye, choline response; hits give low values. hit rate 0.86% among 310,000. AID 488975;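 active = B-score over 3 SD under the library average, and starting fluorescence ratio not unusually high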;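 note: choline stimulus applied at its EC90 after an EC20 pre-addition; B-score computed on integrated fluorescence ratio after choline addition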
HDAC3 inh: inhibitors of human histone deacetylase 3; O15379; inhibition, % at 8.3 µM; AID 2718; recombinant HDAC3, fluorogenic peptide/trypsin coupled, fluorescence; hit rate 0.15% among 320,000; in the data active = inhibition above about 26%, passing the limit was not always enough; inconclusive = no clear call, values can overlap the other calls
Target sequence (O15379 whole entry, looked up): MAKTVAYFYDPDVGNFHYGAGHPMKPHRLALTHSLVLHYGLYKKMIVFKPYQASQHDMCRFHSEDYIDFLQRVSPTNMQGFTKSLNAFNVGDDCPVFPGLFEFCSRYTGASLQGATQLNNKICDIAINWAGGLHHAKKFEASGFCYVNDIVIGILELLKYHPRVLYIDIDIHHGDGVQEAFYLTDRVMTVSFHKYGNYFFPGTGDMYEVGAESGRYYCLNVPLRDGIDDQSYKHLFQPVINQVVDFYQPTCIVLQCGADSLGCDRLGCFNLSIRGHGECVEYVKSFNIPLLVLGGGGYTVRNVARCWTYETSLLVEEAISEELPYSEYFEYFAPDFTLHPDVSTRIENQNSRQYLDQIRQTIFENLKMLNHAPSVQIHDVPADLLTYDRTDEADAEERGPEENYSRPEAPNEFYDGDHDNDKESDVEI
An asterisk follows results filed as active; i = inactive; ? = inconclusive; nt = no result shown. Sampled rows, rich in hits. Any-hit rate of the full collection: about 3.2%.

SMILES | CHT allo act | ANO1 activ | ANO1 block | PHOSPHO1 inh | CHT block | HDAC3 inh
O=C(NN1CCOCC1)c1cc(Cl)ccc1Cl | i | i | i | 10 | i | nt
CCOc1ccccc1NC(=O)C(NCCN(C)C)c1ccccc1 (stereo not drawn) | i | i | i | -4 | i | nt
COCCn1c(SCC(=O)Nc2nnc(C)s2)nnc1-c1c[nH]c2ccccc12 | i | i | i | 13 | i | 1
COC(=O)c1ccc(CSc2nc3scc(-c4cccs4)c3c(=O)[nH]2)o1 | i | i | i | 72* | i | 42*
COc1cccc(-c2nc(C=O)cs2)c1 | i | i | i | 2 | -5* | -6
Cc1cc(C)n2c(Br)c(CSc3nc4ccccc4o3)nc2n1 | i | i | i | 80* | i | -22
COc1ccc(-c2nc3c(c4nnc(SC(C)C(=O)Nc5ccccc5)n24)COC(C)(C)C3)cc1 (stereo not drawn) | i | i | i | 1 | i | 1
O=C(c1ccc(Cl)cc1)N1CCN(c2cc(=O)[nH]nc2-c2ccccc2)CC1 | i | i | i | 16 | i | 7
COC(=O)CCN1CCN(S(=O)(=O)c2ccccc2Br)CC1 | i | i | i | 62* | i | 0
Cc1ccc(-n2c(-c3cccc(C)c3)n[nH]c2=S)cc1 | i | i | i | 102* | i | 1
Cc1ccc(S(=O)(=O)NC2CC2)cc1[N+](=O)[O-] | i | i | i | nt | i | 0
Cc1cc(NC(=O)c2cc(-c3cccc(Cl)c3)on2)no1 | i | i | i | 8 | i | 0
COc1cc2oc3ccccc3c2cc1N(CC(=O)N1CCCCC1)S(=O)(=O)c1ccc(C)cc1 | i | -29* | i | -41 | i | -3
CCOC(=O)N1CCC(N2C(=O)c3ccccc3C2=O)CC1 | i | i | i | 99* | i | 2
COC1CCN(Cc2c(C(=O)N3C[C@@H](C)O[C@@H](C)C3)nc3ccc(Cl)cn23)CC1 | i | i | i | 33 | i | -2
CCC(C)NC(=O)C1CCCN(c2nc(C)cc(OC)n2)C1 (stereo not drawn) | i | i | i | 2 | i | 4
O=C(COc1cccc2ccccc12)Nc1ccc(Cl)cc1C(=O)O | i | i | 100* | 28 | -7.3* | nt
COc1ccc(-c2cc(C(F)(F)F)nc(SCC(=O)N3CC(C)OC(C)C3)n2)cc1OC (stereo not drawn) | nt | -4.6* | nt | -7 | nt | nt
CC(C)CC(=O)NCCc1ccncc1 | i | i | i | 4 | i | -1
CCOc1ccc(C2c3c(oc4cc(C)c(C)cc4c3=O)C(=O)N2CCCN(C)C)cc1OC (stereo not drawn) | i | i | i | 2 | i | -4
CCOC(=O)CCc1c(C)c2ccc(OCC(=O)N3CCOCC3)c(C)c2oc1=O | i | i | i | 62* | i | -62
CCCCNS(=O)(=O)C1CCS(=O)(=O)C1 (stereo not drawn) | i | i | i | 23 | i | 6
C=CC[C@H](CC(=O)N[C@H](CO)Cc1ccccc1)C(=O)N[C@@H](COC(=O)[C@@H](CC=C)CC(=O)OC(C)(C)C)Cc1c[nH]c2ccccc12 | nt | i | nt | nt | nt | 32*
C[C@H](CO)N1C[C@H](C)[C@@H](CN(C)C(=O)Nc2ccc(C(F)(F)F)cc2)Oc2ccc(NC(=O)Nc3ccc(C(F)(F)F)cc3)cc2C1=O | nt | i | nt | nt | nt | 35*
COc1ccc(-c2nnc3ccc(SCC(=O)Nc4nc5ccccc5s4)nn23)cc1OC | i | i | i | -3 | i | 3
SMILES | CHT allo act | ANO1 activ | ANO1 block | PHOSPHO1 inh | CHT block | HDAC3 inh
O=C(c1cnn(C(=O)c2ccco2)c1)c1ccccc1O | nt | i | nt | nt | nt | 5
CC(C)n1cnc2c(Nc3ccc(F)c(Cl)c3)nc(NCCO)nc21 | i | i | i | -13 | -5.4* | -2
CC(=O)Nc1ccc(OCCC[n+]2ccccc2)cc1 | i | i | i | 60* | i | 0
COc1ccc(C(CCNCc2ccc(N(C)C)cc2)c2ccccc2OC)cc1 (stereo not drawn) | i | i | i | 28 | i | 1
CCc1cc(=O)oc2cc(C)cc(OCC(=O)NCCCN3CCOCC3)c12 | i | i | i | 30 | i | -53
O=c1cc(-c2c(F)c(F)c(F)c(F)c2F)oc2c(F)c(F)c(F)c(F)c12 | i | nt | 25* | 25 | i | -2
Cn1cccc1CC(=O)NNC(=S)NC(=O)c1ccc(F)cc1 | i | i | i | 92* | i | 4
CC1CN(S(=O)(=O)c2ccc(C(=O)Nc3ccc(S(=O)(=O)Nc4ncccn4)cc3)cc2)CC(C)O1 (stereo not drawn) | i | i | i | 5 | i | 13
CC(Sc1nnnn1-c1ccccc1)C(=O)NC1CCCC1 (stereo not drawn) | nt | i | nt | nt | nt | -6
CCOc1ccc2c(c1)s/c(=N\S(=O)(=O)c1ccc(OC)cc1)n2C(F)F | i | i | 25* | -13 | i | -6
COc1ccc2cc(C(c3nnnn3Cc3ccccc3)N3CCCCCC3)c(=O)[nH]c2c1 (stereo not drawn) | i | i | i | 94* | i | 4
O=C(NCCCN1CCCCC1)C1CCN(c2ncnc3c2nc2n3CCCCC2)CC1 | i | i | i | 20 | i | 5
CCC(=O)Nc1ccc(-c2nnc(SCC(=O)Nc3nccs3)n2C)cc1 | i | i | i | 103* | i | 6
O=C(Cc1cccs1)Nn1c(Cc2cccs2)nc2ccccc2c1=O | i | i | i | 7 | -6.7* | 5
CCOc1ccccc1CNC(=O)CCN1C(=O)COc2ccccc21 | i | i | i | 6 | i | 1
CC(C)(CNC(=O)c1cc2ccccc2o1)N1CCOCC1 | i | i | i | 68* | i | -2
Cc1c(C(=O)Nc2nccs2)oc2c(Cl)cccc12 | i | i | i | nt | i | -3
O=C(CSc1ncccn1)N1CCN(C(c2ccccc2)c2ccccc2)CC1 | i | i | i | 86* | i | 1
S=C(NCc1ccc2c(c1)OCO2)Nc1ccc2nsnc2c1 | i | i | i | -87 | i | 5
CN(N)c1nc(C(F)(F)F)nc2ccccc12 | i | i | i | 25 | i | 4
COc1ccc(S(=O)(=O)NCc2cccs2)cc1 | i | i | i | 17 | i | 8
CCOC(=O)N1CCN(c2c(N3CCN(C(=O)OCC)CC3)c(=O)c2=O)CC1 | i | i | i | 20 | i | -5
CC(=O)c1ccc(OC(=O)C(CCS(C)(=O)=O)N2C(=O)c3ccccc3C2=O)cc1 (stereo not drawn) | i | i | i | 2 | i | 1
CC(C)(C)c1ccc(C(=O)NC(=S)NNC(=O)c2cccs2)cc1 | i | i | 100* | 6 | i | 7
COc1ccc(CNC(=O)C2CC(c3cccc(OC)c3)=NO2)cc1 (stereo not drawn) | i | i | i | 10 | i | 1
CC1Sc2ccc(S(=O)(=O)N3CCC(C(=O)Nc4cccc(Cl)c4)CC3)cc2NC1=O (stereo not drawn) | i | i | 25* | 28 | i | -4
